Bioassay records (PubChem)
GRP78 ERSR act – qHTS for Inducers of the Endoplasmic Reticulum Stress Response (ERSR) in Human Glioma: qHTS | U87-MG GRP78 promoter luciferase reporter, 16 h | Potency, µM, most hits filed as activators | actives 0.02% (n = 420,000) | AID 602332, 2012; note: series mostly up to about 76 µM; nearly all actives have a fitted effect of over 35% in size
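Stably transfected U87-MG glioma cells carrying a GRP78-based luciferase sensor; 16 h compound incubation. Luminescence end-point read 10 min after Bright-Glo addition at room temperature.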
RXFP1 antagonist – qHTS Assay for Antagonists of the Relaxin Receptor RXFP1. activity change, negative = inhibition, % at 57.5 µM. actives 0.59% (n = 350,000). Relaxin receptor 1 (Homo sapiens), Q9HBX9. AID 1259400, 2018. HEK293-RXFP1, relaxin-stimulated cAMP HTRF, 30 min; active compounds read low;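 active = activity change of -60% or lower, but not beyond a set lower limit; inconclusive = change between -60% and -40%, or beyond the set limit; inactive = change above -40%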
RXFP1 ag – qHTS Assay for Agonists of the Relaxin Receptor RXFP1. HEK293T-RXFP1 cAMP TR-FRET, 30 min; response scale: percent of porcine relaxin response, buffer zero. actives 0.3% (n = 370,000). Potency, µM (highest dose often 57.5 µM), hits mostly activators; note: nearly all actives have a fitted effect of over 60% in size
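HEK293T cells stably expressing RXFP1 were pretreated with the PDE4 inhibitor Ro 20174, exposed to compounds for 30 min at 37C, lysed, and cAMP was read by TR-FRET. Data normalized to buffer (basal) and 29 nM porcine relaxin (100%).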
KCNH2 3.1 block – qHTS for Inhibitors of KCHN2 3.1: Mutant qHTS; Potassium voltage-gated channel subfamily H member 2, brain isoform KCNH2 3.1 (human); U2OS KCNH2 3.1, thallium flux FluxOr; active compounds read low; activity change, % (tested at about 1.8 µM); actives 0.95% (n = 340,000); AID 720553, 2013;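 active = maximum activity change below -70%; inconclusive = maximum activity change from -70% to -50%; inactive = maximum activity change above -50%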;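 note: thallium influx rate constant from kinetic fluorescence after stimulation buffer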
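Thallium flux read-out: FluxOr dye with Red40 quencher in HBSS/HEPES, 45 min at RT. Rate constants from kinetic reads were normalized to positive and negative DMSO controls. Cells: U2OS virally expressing the 3.1 isoform.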
PTHR1 ag – qHTS for PTHR1 Agonists: Primary Screen; HEK293 GP2 PTHR1 cells, GloSensor cAMP luminescence, 1 h; AID 743266, 2014; actives 0.075% (n = 410,000); Potency, µM (top dose mostly 115 µM), hits mostly activators; note: nearly all actives have a fitted effect of over 55% in size
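HEK-293-derived GP2 cells expressing PTHR1 and a GloSensor cAMP reporter, 3,000/well, plated overnight, given luciferin plus IBMX (each 0.5 mM as added) for 1 h at 37 °C, then compound for 1 h at 37 °C. Luminescence was read after 15 min at room temperature.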
KCNH2 WT inh – qHTS for Inhibitors of KCHN2 3.1: Wildtype qHTS; actives 0.37% (n = 340,000); Voltage-gated inwardly rectifying potassium channel KCNH2 (Homo sapiens), Q12809; activity change, % at 1.84 µM; U2OS, BacMam KCNH2, thallium flux FluxOr; active compounds read low;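 active = maximum activity change below -70%; inconclusive = maximum activity change between -70% and -50%; inactive = maximum activity change above -50%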
Target sequence (Q12809 whole entry, looked up): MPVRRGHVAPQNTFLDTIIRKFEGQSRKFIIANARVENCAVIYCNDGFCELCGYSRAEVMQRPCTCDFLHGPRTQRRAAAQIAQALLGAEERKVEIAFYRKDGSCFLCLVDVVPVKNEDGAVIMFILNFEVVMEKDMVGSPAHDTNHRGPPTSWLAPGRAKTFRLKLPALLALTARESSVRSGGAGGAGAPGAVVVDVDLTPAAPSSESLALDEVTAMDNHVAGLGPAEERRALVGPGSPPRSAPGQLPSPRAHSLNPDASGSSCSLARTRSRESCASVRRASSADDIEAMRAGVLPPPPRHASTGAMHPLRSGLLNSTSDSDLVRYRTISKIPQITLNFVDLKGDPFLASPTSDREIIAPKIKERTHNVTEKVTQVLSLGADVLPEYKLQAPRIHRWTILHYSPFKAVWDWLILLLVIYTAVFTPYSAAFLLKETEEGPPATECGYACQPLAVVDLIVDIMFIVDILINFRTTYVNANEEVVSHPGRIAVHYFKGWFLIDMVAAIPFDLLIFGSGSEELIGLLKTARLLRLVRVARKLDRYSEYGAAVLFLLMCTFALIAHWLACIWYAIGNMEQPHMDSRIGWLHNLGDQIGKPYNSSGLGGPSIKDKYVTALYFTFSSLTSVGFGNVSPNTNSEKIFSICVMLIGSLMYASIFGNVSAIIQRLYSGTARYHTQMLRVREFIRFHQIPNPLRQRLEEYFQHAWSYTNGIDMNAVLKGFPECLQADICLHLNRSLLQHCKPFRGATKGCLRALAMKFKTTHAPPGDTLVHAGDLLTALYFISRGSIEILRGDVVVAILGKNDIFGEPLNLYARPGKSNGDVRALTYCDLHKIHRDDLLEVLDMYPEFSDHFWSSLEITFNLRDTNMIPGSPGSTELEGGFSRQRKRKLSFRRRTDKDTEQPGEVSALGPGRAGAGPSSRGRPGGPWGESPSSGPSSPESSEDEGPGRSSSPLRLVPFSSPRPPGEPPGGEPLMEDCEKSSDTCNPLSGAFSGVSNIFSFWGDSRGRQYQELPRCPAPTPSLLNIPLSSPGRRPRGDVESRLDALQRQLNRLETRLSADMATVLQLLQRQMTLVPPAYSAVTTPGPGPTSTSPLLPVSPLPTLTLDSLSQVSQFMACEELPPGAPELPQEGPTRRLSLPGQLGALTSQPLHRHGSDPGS
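U2OS cells were transduced with wild-type KCNH2 virus (2.03 x 10^8 / mL) for 4 h at room temperature, then cultured overnight at 37 C. Thallium flux was read with FluxOr dye. Rate constants were normalized to DMSO controls.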
Hits are given with their value; 0 = inactive; ? = inconclusive; - = no result given. An excerpt weighted towards active compounds, which were near 1.4% of everything screened. Unless noted, calls come from the whole dose curve; as a rule, active = well fitted curve in the direction sought with a large enough effect; inconclusive = small, poorly fitted or top-dose-only effect, or another doubt; inactive = no such curve, though single readings can be large; an effect the other way counts as inactive or inconclusive.

SMILES	GRP78 ERSR act	RXFP1 antagonist	RXFP1 ag	KCNH2 3.1 block	PTHR1 ag	KCNH2 WT inh
CCOc1ncccc1C(=O)NCc1ccc(OC)c(OC)c1	0	0	0	-102.2	0	0
CCN(CCn1cccn1)C(=O)CCc1nnc(C2(c3ccc(Cl)cc3)CCC2)o1	0	0	0	-194	0	-137
CCN1CCCC1CNC(=O)c1ccc2c(c1)N(Cc1ccccc1F)C(=O)c1ccccc1S2(=O)=O (stereo unspecified)	0	-100	0	0	0	0
COc1ccc(-n2c(COc3ccc(C)cc3)nnc2SCc2ccc(C#N)cc2)cc1	0	0	0	0	0	0
CCCCc1ccc(/C(C)=N/Nc2cc(N3CCOCC3)nc(C)n2)cc1	0	0	0	-82	0	0
Cc1nonc1CN(C)C(=O)CC1C(=O)NCCN1Cc1c(F)cccc1Cl (stereo unspecified)	0	0	0	0	0	0
Cc1ccc2c(c1)c1c(n2CC(O)CN2CCCCC2C)CCCC1 (stereo unspecified)	0	-92	0	0	0	0
COc1ccc(OC)c(NC(=S)N2CCN(C/C=C/c3ccccc3)CC2)c1	0	0	0	0	0	0
COC(=O)c1cc(NC(=O)c2ccc([N+](=O)[O-])cc2)c(=O)oc1C	0	0	0	0	0	0
Cc1cnc(C(=O)OCC(=O)Nc2cccc(S(=O)(=O)N3CCCCC3)c2)cn1	0	0	0	0	0	0
Cc1ccc(Cl)cc1N1CCN(C(=O)COCc2cc(-c3ccc4c(c3)OCO4)on2)CC1	0	0	0	-	0	-
O=C(Nc1ccc(CN2CCCCC2)cc1)Nc1ccc(Br)cc1Cl	0	0	0	-109.8	0	?
CCOc1ccc(-n2cc(-c3ccc(OC)c(OC)c3)[nH]c2=S)cc1	0	-76	0	0	0	0
Cc1onc(-c2ccccc2Cl)c1C(=O)N[C@@H](C)c1ccccc1	0	0	-	0	0	0
Cc1cc(C(=O)COC(=O)c2ccc(O)cc2O)c(C)n1-c1ccccc1	0	-87.2	0	0	0	0
COC(=O)c1cc(NC(=O)c2cc(C)oc2C)cc(C(=O)OC)c1	0	0	0	0	0	-193.1
Cc1nc(-c2cccs2)sc1C(=O)O	0	0	0	0	0	-95.8
COc1ccc(C)cc1NS(=O)(=O)c1ccc2c(c1)CCN2C(C)=O	0	0	0	0	0	0
COc1ccc(C(=O)NC(=S)NNC(=O)c2ccccc2O)cc1	0	0	0	-82.7	0	0
O=c1cc(CSc2nnnn2-c2ccccc2)nc2sccn12	0	0	0	-72	0	0
Cn1c2c(c(=O)n(C)c1=O)C(C(F)(F)F)(C(F)(F)F)N=C(c1ccccc1Cl)N2	0	0	0	0	0	0
Cc1ccc(C(=O)N(CCCN(C)C)c2nc3ccc(Cl)cc3s2)cc1C	0	-100	0	0	0	0
O=C(C1CCN(S(=O)(=O)c2cccc3nonc23)CC1)N1CCCCC1	0	0	0	0	0	0
CN1CCN(/N=C/c2ccc(N(c3ccccc3)c3ccccc3)cc2)CC1	0	0	0	-72	0	0
CC(C(=O)Nc1ccccc1-c1ccccc1)N1CCN(Cc2ccccc2)CC1 (stereo unspecified)	0	0	0	-76	0	0
Cc1nnsc1C(=O)NC1CCCc2c1cnn2-c1ccccc1F (stereo unspecified)	0	0	0	0	0	0
COCCNC(=O)C(c1ccccc1)N(C(=O)Cn1nnc2ccccc21)c1cccnc1 (stereo unspecified)	0	0	0	0	0	-197
CCc1ccc(NC(=O)C(=O)NCCN2CCN(C(=O)c3ccc(OC)cc3)CC2)cc1	0	0	-	-96.7	0	0
CCOc1cccc(N(C(=O)Cc2cccs2)C(C(=O)NC2CCCCC2)c2cccn2C)c1 (stereo unspecified)	0	0	0	0	0	0
